Where “and” joins values, the source holds several entries; their conditions need not be identical. Identical values can stand only once. Among all 16,000 compounds or so, about 5,800 (36%) were called active. About 23% were inconclusive and are not listed. The call rests on the fitted dose curve; in most records, active means well fitted curve in the direction sought with a large enough effect; inconclusive means small, poorly fitted or top-dose-only effect, or effect the other way; inactive means no such curve, though single readings can be large or run the other way. The list shows a part of the results. More than one record can exist for a structure, and the calls need not agree.
These compounds were tested against Cytochrome P450 2C19 (Homo sapiens) (UniProt P33261) (assay: Cytochrome panel assay with activity outcomes). Conditions: recombinant CYP, pro-luciferin dealkylation, luminescence, p450-cyp2c19; series mostly up to 57.1 µM.
On the % scale 0 is the no-effect control and ±100 the full control effect.

Cytochrome P450 2C19 (Homo sapiens), sequence (P33261 whole entry, looked up): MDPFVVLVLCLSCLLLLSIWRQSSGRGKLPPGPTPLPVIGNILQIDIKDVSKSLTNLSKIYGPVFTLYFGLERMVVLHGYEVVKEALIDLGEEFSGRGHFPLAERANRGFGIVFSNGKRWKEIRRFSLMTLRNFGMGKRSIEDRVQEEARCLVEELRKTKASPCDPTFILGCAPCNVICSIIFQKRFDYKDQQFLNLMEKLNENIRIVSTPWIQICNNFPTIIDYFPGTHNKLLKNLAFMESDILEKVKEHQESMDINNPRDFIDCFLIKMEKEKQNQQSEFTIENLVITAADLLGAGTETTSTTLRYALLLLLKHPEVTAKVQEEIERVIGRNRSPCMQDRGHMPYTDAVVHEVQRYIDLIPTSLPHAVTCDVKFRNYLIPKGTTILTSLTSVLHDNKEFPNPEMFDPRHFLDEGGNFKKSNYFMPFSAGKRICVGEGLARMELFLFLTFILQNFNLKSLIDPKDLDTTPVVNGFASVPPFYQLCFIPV

**Q.** Which AC50 does the source give for Cc1cc(C)nc(NC2=NCCS2)n1 here?
**A.** The AC50 was “inactive”.

**Q.** For CCN(CC)c1ccc(/C=C2/C(=O)NC(=O)N(CC3CCCO3)C2=O)cc1 (stereo unspecified), which AC50 is on record?
**A.** The AC50 was 7.08 µM (active).

**Q.** N#Cc1ccc(CN2CC[C@@]3(CCCN(C(=O)Oc4ccccc4)C3)C2)cc1 was tested. Which AC50 did it give?
**A.** Its AC50 is “inactive”.

**Q.** With CCCC[N+]1(C)[C@@H]2CC(OC(=O)[C@@H](CO)c3ccccc3)C[C@H]1[C@H]1O[C@H]12 (stereo partly specified) as the compound, how does the AC50 read?
**A.** The AC50 was “inactive”.

**Q.** How did the AC50 turn out when C[C@]12CC[C@H](O)C[C@@H]1CC[C@H]1[C@H]2CC[C@]2(C)C(=O)CC[C@@H]12 was run?
**A.** Its AC50 is “inactive”.

**Q.** With C[C@H]1C(=O)O[C@@H]2CCN3CC=C(COC(=O)[C@@](C)(O)[C@@]1(C)O)[C@H]23 as the compound, how does the AC50 read?
**A.** The AC50 was “inactive”.

**Q.** O=C(c1ccccc1F)c1cn(Cc2ccccc2)c2ccccc12 was tested. Which AC50 did it give?
**A.** The AC50 was 1.26 µM (active).

**Q.** For CCN(CC)CCO[C@H]1CC[C@@]2(C)C(=CC[C@@H]3[C@H]2CC[C@]2(C)C(=O)CC[C@H]32)C1, which AC50 is on record?
**A.** The AC50 was “inactive”.

**Q.** How did the AC50 turn out when CC[C@@]1(c2ccc(N)cc2)CCC(=O)NC1=O was run?
**A.** Its AC50 is “inactive”.

**Q.** CN(C)[C@@H]1C(=O)C(C(N)=O)=C(O)[C@]2(O)C(=O)C3=C(O)c4c(O)cccc4[C@](C)(O)[C@H]3C[C@@H]12 was tested. Which activity, negative = inhibition did it give?
**A.** Its activity, negative = inhibition is -41.8% [at 11.4 µM] (inactive).

**Q.** With O=C(c1ccco1)N1CCC[C@@]2(CCN(Cc3ccncc3)C2)C1 as the compound, how does the AC50 read?
**A.** Its AC50 is 2.51 µM (active).

**Q.** How did the AC50 turn out when O=[N+]([O-])O[C@H]1CO[C@H]2[C@H]1OC[C@@H]2O[N+](=O)[O-] was run?
**A.** The AC50 was “inactive”.

**Q.** Which AC50 does the source give for COC(=O)c1[nH]c2ccc(Br)cc2c1NC(=O)Oc1ccccc1 here?
**A.** Its AC50 is 11.2 µM (active).

**Q.** For NS(=O)(=O)c1cc([C@@]2(O)NC(=O)c3ccccc32)ccc1Cl, which AC50 is on record?
**A.** Its AC50 is “inactive”.

**Q.** With CCOC(=O)c1ncn2c1CN(C)C(=O)c1cc(F)ccc1-2 as the compound, how does the AC50 read?
**A.** Its AC50 is 1.58 µM (active).

**Q.** Which AC50 does the source give for Cc1sc2ccccc2c1CC1=NCCN1 here?
**A.** Its AC50 is “inactive”.

**Q.** How did the AC50 turn out when CCCN(CCC)[C@@H]1CCc2c(OC)cccc2[C@@H]1C was run?
**A.** The AC50 was “inactive”.

**Q.** For N#Cc1ccc(CN2CC[C@@]3(CCCNC3)C2)cc1, which AC50 is on record?
**A.** The AC50 was “inactive”.

**Q.** For CCCn1c(=O)c2[nH]c(C3CCCC3)nc2n(CCCOC(=O)c2ccc(S(=O)(=O)F)cc2)c1=O, which AC50 is on record?
**A.** The AC50 was “inactive”.

**Q.** For COc1cc2c(cc1O)C[C@H]1c3c(cc(O)c(OC)c3-2)CCN1C, which AC50 is on record?
**A.** The AC50 was “inactive”.

**Q.** For O=C1CS[C@@H](c2ccccc2Cl)c2cc(Cl)ccc2N1, which AC50 is on record?
**A.** Its AC50 is 25.1 µM (active).

**Q.** CCN1C[C@@]2(COC)[C@H]3[C@@H](OC)[C@H]4C1[C@@]3([C@H](OC)C[C@@H]2O)[C@H]1C[C@@]2(O)[C@@H](OC(=O)c3ccccc3)[C@@H]1[C@@]4(OC(C)=O)[C@H](O)[C@@H]2OC was tested. Which activity, negative = inhibition did it give?
**A.** The activity, negative = inhibition was 37.6% [at 25.6 µM] (inactive).

**Q.** How did the AC50 turn out when O=C(O)c1ccccc1Nc1cccc(C(F)(F)F)c1 was run?
**A.** Its AC50 is “inactive”.

**Q.** For C[C@@H](Cc1ccc(OCC(=O)O)cc1)NC[C@H](O)c1cccc(Cl)c1, which AC50 is on record?
**A.** The AC50 was “inactive and 5.01 µM (active)”.

**Q.** With CCNC[C@H](O)c1cccc(O)c1 as the compound, how does the AC50 read?
**A.** Its AC50 is “inactive”.

**Q.** With CN1CCN(c2ccc3ccccc3n2)CC1 as the compound, how does the AC50 read?
**A.** The AC50 was “inactive”.

**Q.** c1ccc2c(N3CCNCC3)cccc2c1 was tested. Which AC50 did it give?
**A.** Its AC50 is “inactive”.

**Q.** With CC[C@H](Oc1ccc(Cl)cc1)C(=O)OC1C[C@H]2CC[C@@H](C1)N2C (stereo partly specified) as the compound, how does the AC50 read?
**A.** Its AC50 is 0.0158 µM (active).

**Q.** With O=C(O)[C@H]1C[C@@H]1[C@H](NP(=O)(c1ccccc1)c1ccccc1)c1ccccc1 as the compound, how does the AC50 read?
**A.** The AC50 was “inactive”.

**Q.** How did the activity, negative = inhibition turn out when CC(=O)OCC1=C(C(=O)O)N2C(=O)[C@@H](N)[C@@H]2SC1 was run?
**A.** Its activity, negative = inhibition is 12.6% [at 25.6 µM] (inactive).

**Q.** For C[N+]1(C)[C@@H]2CC[C@H]1CC(OC(=O)[C@@H](CO)c1ccccc1)C2 (stereo partly specified), which AC50 is on record?
**A.** The AC50 was “inactive”.

**Q.** For C=C(C)[C@H]1CC[C@]2(CO)CC[C@]3(C)[C@@H](CC[C@H]4[C@@]5(C)CC[C@@H](O)C(C)(C)[C@@H]5CC[C@@]43C)[C@H]12, which activity, negative = inhibition is on record?
**A.** The activity, negative = inhibition was 33.7% [at 25.6 µM] (inactive).

**Q.** Which AC50 does the source give for CS(=N)(=O)CC[C@@H](N)C(=O)O (stereo partly specified) here?
**A.** Its AC50 is “inactive”.

**Q.** N[C@@H](Cn1ccc(=O)n(Cc2ccc(C(=O)O)cc2)c1=O)C(=O)O was tested. Which AC50 did it give?
**A.** Its AC50 is “inactive”.

**Q.** Which activity, negative = inhibition does the source give for C[N+]12CCC(CC1)[C@@H](OC(=O)C(O)(c1ccccc1)c1ccccc1)C2 here?
**A.** Its activity, negative = inhibition is -15.4% [at 25.6 µM] (inactive).

**Q.** Which AC50 does the source give for CCCCN1C(=O)C(C2c3ccccc3C(=O)N2Cc2ccccc2)C(=O)NC1=S (stereo unspecified) here?
**A.** Its AC50 is 25.1 µM (active).

**Q.** How did the AC50 turn out when C(#CCN1CCCC1)CN1CCCC1 was run?
**A.** Its AC50 is “inactive”.

**Q.** For CCNC(C)(C)[C@@H](SS)c1ccc(Br)cc1, which activity, negative = inhibition is on record?
**A.** The activity, negative = inhibition was -70.9% [at 11.4 µM] (inactive).

**Q.** How did the AC50 turn out when O=C(Oc1ccccc1)N1CCC2(CCCN(Cc3ccccc3)C2)CC1 was run?
**A.** Its AC50 is “inactive”.

**Q.** For c1ccc(CCCCN2CCC(c3ccccc3)CC2)cc1, which AC50 is on record?
**A.** The AC50 was 15.8 µM (active).

**Q.** How did the AC50 turn out when COC(=O)C1=CCCN(C)C1 was run?
**A.** The AC50 was “inactive”.

**Q.** Which AC50 does the source give for N[C@H](Cn1ccc(=O)[nH]c1=O)C(=O)O here?
**A.** Its AC50 is “inactive”.

**Q.** With C[N+]1(C)C2CC[C@H]1CC(OC(=O)[C@@H](CO)c1ccccc1)C2 (stereo partly specified) as the compound, how does the activity, negative = inhibition read?
**A.** Its activity, negative = inhibition is 14.6% [at 11.4 µM] (inactive).

**Q.** Which activity, negative = inhibition does the source give for NCCP(=O)(O)O here?
**A.** The activity, negative = inhibition was 26% [at 11.4 µM] (inactive).

**Q.** COc1ccc2c(c[n+](C)c3c4cc5c(cc4ccc23)OCO5)c1OC was tested. Which AC50 did it give?
**A.** Its AC50 is 10 µM (active).

**Q.** For CC(C)(C)NC[C@@H](O)COc1cccc2[nH]c(C#N)cc12, which AC50 is on record?
**A.** Its AC50 is 15.8 µM (active).

**Q.** With CC(C)[C@@H]1CN[C@H](C(=O)O)[C@@H]1CC(=O)O as the compound, how does the AC50 read?
**A.** The AC50 was “inactive”.

**Q.** How did the activity, negative = inhibition turn out when C[C@@H]1O[C@H](OC2[C@@H](O)[C@H](O)C(O)[C@H](O)[C@H]2O)[C@@H](N)C[C@@H]1N=C(N)C(=O)O (stereo partly specified) was run?
**A.** Its activity, negative = inhibition is 19% [at 11.4 µM] (inactive).

**Q.** Which AC50 does the source give for C[C@H]1CCCC=CC2C[C@H](O)C[C@@H]2[C@H](O)/C=C\C(=O)O1 (stereo partly specified) here?
**A.** Its AC50 is “inactive”.

**Q.** How did the AC50 turn out when COCOc1ccc(Br)cc1C(=O)/C=C\c1ccc2c(c1)OCO2 was run?
**A.** The AC50 was 0.0631 µM (active).

**Q.** For O=P(O)(O)CCP(=O)(O)O, which activity, negative = inhibition is on record?
**A.** The activity, negative = inhibition was 13.6% [at 11.4 µM] (inactive).

**Q.** How did the AC50 turn out when O=C(O)[C@H]1CCN1 was run?
**A.** Its AC50 is “inactive”.

**Q.** c1ccc2c(c1)[I+]c1ccccc1-2 was tested. Which AC50 did it give?
**A.** The AC50 was 501 nM (active) and 63.1 nM (active).

**Q.** With CN1CC[C@@]2(CCCN(C(=O)c3ccncc3)C2)C1 as the compound, how does the AC50 read?
**A.** Its AC50 is “inactive”.

**Q.** For N#CC(C#N)=Cc1cc(O)c(O)c(O)c1, which AC50 is on record?
**A.** Its AC50 is “inactive”.

**Q.** Which AC50 does the source give for C[C@]12CC[C@H](O)CC1=CC[C@@H]1[C@H]2CC[C@]2(C)C(=O)CC[C@H]12 here?
**A.** Its AC50 is “inactive”.
